# Publication PMC7862700, “An all-to-all approach to the identification of sequence-specific readers for epigenetic DNA modifications on cytosine”
# What was measured:
# Test in all cases: DAPPL (digital affinity profiling via proximity ligation, sequencing); 10 mM Tris-HCl pH 7.5, 50 mM NaCl, 1 mM DTT, 4% glycerol, room temperature, 30 min; GST-TFs on glutathione beads, 16-mer random dsDNA library, 0.1% formaldehyde crosslink after washing; high values mean tight binding
# FLI1 = biological target: T1, FLI1 (Homo sapiens, UniProt Q01543 1-452); conditions: protein: recombinant; tags: N-terminal GST; dsDNA, one strand shown
# T1 sequence: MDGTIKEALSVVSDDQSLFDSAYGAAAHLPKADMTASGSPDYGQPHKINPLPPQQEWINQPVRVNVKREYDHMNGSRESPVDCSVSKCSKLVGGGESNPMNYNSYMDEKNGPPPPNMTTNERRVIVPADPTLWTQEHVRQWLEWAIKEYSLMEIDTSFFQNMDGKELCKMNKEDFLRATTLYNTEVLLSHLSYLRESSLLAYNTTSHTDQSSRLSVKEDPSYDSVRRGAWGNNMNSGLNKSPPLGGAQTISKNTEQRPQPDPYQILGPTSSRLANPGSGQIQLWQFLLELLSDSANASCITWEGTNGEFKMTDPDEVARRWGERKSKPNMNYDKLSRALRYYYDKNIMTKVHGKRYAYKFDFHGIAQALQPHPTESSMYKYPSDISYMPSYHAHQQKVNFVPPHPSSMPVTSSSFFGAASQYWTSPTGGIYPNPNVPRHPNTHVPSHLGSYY
# Summary of the method: (§1)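 GST fusions of human transcription factors were expressed in yeast and captured with glutathione beads. Once given DNA barcodes and pooled alongside a tag-only sample, they were incubated for 30 min at room temperature with 200 nmole of a random double-stranded 16-mer DNA library in Tris/NaCl/DTT/glycerol buffer, then washed, crosslinked (0.1% formaldehyde), proximity-ligated, PCR-amplified and sequenced on an Illumina NextSeq500. The binding signal of each hexamer is its read frequency for a factor divided by its frequency for the tag-only sample.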
# ELK1 = biological target: T2, ELK1 (Homo sapiens, UniProt P19419 1-428); conditions: protein: recombinant; tags: N-terminal GST; dsDNA, one strand shown
# T2 sequence: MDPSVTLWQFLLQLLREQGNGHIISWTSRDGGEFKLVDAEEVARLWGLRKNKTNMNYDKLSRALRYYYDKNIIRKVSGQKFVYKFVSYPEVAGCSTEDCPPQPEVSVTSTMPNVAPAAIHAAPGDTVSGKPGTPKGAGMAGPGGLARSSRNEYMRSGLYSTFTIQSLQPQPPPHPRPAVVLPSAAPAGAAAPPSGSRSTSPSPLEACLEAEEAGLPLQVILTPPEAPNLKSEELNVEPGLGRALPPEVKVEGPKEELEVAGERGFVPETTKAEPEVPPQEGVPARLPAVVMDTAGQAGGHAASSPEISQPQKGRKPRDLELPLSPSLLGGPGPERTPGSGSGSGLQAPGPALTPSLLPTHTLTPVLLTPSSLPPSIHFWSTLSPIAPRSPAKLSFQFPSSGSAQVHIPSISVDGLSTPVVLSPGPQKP
# Summary of the method: as §1
# GABPA = biological target: T3, GABPA (Homo sapiens, UniProt Q06546 1-454); conditions: protein: recombinant; tags: N-terminal GST; dsDNA, one strand shown
# T3 sequence: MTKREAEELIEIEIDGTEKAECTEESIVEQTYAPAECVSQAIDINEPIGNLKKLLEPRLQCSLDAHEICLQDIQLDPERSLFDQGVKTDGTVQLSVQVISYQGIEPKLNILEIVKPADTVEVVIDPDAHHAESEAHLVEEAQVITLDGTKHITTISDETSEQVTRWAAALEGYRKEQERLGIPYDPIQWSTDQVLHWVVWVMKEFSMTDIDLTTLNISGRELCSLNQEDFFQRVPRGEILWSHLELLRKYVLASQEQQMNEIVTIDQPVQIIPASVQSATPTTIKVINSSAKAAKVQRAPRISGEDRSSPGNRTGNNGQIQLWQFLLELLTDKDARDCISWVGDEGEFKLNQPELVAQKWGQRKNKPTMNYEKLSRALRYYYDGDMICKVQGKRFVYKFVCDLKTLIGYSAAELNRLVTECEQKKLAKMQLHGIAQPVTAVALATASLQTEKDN
# Summary of the method: as §1
# ERG = biological target: T4, ERG (Homo sapiens, UniProt P11308 1-479); conditions: protein: recombinant; tags: N-terminal GST; dsDNA, one strand shown
# T4 sequence: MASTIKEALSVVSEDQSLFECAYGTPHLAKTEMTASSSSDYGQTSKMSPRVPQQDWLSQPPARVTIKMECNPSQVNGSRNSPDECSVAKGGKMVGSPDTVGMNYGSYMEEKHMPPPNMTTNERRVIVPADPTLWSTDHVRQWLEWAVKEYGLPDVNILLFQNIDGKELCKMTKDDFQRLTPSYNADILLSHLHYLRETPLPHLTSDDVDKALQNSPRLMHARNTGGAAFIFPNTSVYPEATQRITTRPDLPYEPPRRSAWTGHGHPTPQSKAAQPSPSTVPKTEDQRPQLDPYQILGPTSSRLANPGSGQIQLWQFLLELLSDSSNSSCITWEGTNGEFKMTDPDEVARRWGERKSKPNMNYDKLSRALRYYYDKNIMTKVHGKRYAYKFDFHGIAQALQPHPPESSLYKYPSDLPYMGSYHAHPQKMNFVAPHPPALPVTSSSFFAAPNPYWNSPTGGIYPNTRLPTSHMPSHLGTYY
# Summary of the method: as §1
# ELF1 = ELF1 (Homo sapiens, UniProt P32519 1-619); conditions: protein: recombinant; tags: N-terminal GST; dsDNA, one strand shown
# Chain of ELF1 (P32519 whole entry): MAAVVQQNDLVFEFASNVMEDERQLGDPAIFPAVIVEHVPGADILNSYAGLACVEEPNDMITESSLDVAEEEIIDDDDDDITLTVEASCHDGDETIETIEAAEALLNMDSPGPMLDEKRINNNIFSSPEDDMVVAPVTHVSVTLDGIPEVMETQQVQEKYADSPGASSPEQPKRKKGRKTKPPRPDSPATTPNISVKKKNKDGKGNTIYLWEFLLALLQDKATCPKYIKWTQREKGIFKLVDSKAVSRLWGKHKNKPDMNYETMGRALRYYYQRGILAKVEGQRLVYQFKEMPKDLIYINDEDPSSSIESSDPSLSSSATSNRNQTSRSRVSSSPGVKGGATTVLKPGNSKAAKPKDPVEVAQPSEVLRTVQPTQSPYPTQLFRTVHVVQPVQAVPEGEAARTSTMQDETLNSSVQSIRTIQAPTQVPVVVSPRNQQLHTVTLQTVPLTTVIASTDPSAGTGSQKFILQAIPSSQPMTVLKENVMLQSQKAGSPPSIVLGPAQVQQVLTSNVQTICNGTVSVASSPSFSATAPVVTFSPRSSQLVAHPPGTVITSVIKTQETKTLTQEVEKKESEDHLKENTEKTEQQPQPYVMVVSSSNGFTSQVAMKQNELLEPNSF
# Summary of the method: as §1
# EHF = biological target: T5, EHF (Homo sapiens, UniProt Q9NZC4 1-300); conditions: protein: recombinant; tags: N-terminal GST; dsDNA, one strand shown
# T5 sequence: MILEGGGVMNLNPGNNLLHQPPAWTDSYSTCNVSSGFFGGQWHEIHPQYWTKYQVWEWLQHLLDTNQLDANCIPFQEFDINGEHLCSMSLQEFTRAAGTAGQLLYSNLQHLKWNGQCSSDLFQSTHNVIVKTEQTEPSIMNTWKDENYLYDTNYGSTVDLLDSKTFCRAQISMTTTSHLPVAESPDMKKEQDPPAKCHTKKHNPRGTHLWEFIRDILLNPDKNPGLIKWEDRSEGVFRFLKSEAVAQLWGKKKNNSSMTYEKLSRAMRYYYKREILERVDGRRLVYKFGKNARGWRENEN
# Summary of the method: as §1
# SPI1 = SPI1 (Homo sapiens, UniProt P17947 1-270); conditions: protein: recombinant; tags: N-terminal GST; dsDNA, one strand shown
# Summary of the method: as §1
# SPIB = SPIB (Homo sapiens, UniProt Q01892 1-262); conditions: protein: recombinant; tags: N-terminal GST; dsDNA, one strand shown
# Chain of SPIB (Q01892 whole entry): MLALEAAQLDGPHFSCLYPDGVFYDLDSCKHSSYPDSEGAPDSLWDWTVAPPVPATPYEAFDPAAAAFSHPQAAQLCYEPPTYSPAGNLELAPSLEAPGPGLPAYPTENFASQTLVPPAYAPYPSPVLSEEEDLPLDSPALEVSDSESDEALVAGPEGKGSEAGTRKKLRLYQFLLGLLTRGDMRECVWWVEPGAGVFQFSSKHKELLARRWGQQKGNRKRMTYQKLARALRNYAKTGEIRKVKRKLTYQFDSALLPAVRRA
# Summary of the method: as §1
# ELK3 = biological target: T6, ELK3 (Homo sapiens, UniProt P41970 1-407); conditions: protein: recombinant; tags: N-terminal GST; dsDNA, one strand shown
# T6 sequence: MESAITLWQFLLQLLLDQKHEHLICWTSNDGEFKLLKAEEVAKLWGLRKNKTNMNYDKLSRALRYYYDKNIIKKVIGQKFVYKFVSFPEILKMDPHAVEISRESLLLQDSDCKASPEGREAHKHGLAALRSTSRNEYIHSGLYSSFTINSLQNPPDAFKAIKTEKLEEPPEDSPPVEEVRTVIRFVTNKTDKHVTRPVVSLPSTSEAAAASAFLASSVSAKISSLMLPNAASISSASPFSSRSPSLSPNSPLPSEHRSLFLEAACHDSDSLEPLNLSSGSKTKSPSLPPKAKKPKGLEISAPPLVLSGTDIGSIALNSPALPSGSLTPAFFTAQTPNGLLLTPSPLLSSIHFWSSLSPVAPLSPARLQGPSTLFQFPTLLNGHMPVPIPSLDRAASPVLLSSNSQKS
# Summary of the method: as §1
# FEV = biological target: T7, FEV (Homo sapiens, UniProt Q99581 1-238); conditions: protein: recombinant; tags: N-terminal GST; dsDNA, one strand shown
# T7 sequence: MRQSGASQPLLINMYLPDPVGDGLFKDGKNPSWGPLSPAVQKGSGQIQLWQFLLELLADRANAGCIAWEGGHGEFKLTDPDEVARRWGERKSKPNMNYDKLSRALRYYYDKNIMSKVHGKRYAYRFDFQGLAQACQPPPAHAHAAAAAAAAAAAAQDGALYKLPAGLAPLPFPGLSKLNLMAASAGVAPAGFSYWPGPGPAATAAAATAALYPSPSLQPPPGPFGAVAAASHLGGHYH
# Summary of the method: as §1
# ETV5 = ETV5 (Homo sapiens, UniProt P41161 1-510); conditions: protein: recombinant; tags: N-terminal GST; dsDNA, one strand shown
# Chain of ETV5 (P41161 whole entry): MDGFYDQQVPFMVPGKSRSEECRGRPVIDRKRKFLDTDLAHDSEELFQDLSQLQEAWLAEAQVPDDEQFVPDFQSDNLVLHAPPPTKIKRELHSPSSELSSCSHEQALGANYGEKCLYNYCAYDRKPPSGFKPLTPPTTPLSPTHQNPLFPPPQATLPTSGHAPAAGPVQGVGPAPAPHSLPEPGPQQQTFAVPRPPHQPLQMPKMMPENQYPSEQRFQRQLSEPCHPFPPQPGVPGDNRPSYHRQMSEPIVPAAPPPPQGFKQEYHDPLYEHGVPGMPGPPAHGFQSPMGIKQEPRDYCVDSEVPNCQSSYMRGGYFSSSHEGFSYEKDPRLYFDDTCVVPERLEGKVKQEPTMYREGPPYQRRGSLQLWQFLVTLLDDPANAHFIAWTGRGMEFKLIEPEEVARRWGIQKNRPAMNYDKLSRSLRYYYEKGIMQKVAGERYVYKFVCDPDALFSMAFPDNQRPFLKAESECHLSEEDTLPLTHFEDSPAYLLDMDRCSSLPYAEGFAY
# Summary of the method: as §1
# HSF1 = HSF1 (Homo sapiens, UniProt Q00613 1-529); conditions: protein: recombinant; tags: N-terminal GST; chain copies: 3; dsDNA, one strand shown
# Chain of HSF1 (Q00613 whole entry): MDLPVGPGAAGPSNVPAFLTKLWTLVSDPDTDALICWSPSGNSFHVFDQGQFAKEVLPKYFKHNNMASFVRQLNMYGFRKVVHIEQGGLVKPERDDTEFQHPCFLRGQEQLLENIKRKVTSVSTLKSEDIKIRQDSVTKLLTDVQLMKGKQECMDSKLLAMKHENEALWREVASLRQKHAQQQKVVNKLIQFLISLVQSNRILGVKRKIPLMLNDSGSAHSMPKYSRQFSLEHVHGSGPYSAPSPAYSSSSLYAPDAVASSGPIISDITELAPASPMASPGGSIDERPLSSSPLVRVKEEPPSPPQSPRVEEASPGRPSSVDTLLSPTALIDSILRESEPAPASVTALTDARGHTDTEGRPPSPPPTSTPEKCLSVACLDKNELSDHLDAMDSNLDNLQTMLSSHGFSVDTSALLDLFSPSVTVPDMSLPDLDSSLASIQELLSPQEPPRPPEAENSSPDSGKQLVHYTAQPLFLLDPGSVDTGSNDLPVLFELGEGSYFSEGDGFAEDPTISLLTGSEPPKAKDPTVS
# Summary of the method: as §1
# SPIC = biological target: T8, SPIC (Homo sapiens, UniProt Q8N5J4 1-248); conditions: protein: recombinant; tags: N-terminal GST; dsDNA, one strand shown
# T8 sequence: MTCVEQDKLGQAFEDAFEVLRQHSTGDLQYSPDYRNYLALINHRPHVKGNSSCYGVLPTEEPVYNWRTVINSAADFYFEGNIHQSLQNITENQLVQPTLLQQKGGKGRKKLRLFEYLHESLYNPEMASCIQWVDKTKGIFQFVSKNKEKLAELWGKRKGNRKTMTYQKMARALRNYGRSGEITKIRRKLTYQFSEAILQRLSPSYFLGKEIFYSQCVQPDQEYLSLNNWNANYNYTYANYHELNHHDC
# Summary of the method: as §1
# ELF4 = ELF4 (Homo sapiens, UniProt Q99607 1-663); conditions: protein: recombinant; tags: N-terminal GST; dsDNA, one strand shown
# Chain of ELF4 (Q99607 whole entry): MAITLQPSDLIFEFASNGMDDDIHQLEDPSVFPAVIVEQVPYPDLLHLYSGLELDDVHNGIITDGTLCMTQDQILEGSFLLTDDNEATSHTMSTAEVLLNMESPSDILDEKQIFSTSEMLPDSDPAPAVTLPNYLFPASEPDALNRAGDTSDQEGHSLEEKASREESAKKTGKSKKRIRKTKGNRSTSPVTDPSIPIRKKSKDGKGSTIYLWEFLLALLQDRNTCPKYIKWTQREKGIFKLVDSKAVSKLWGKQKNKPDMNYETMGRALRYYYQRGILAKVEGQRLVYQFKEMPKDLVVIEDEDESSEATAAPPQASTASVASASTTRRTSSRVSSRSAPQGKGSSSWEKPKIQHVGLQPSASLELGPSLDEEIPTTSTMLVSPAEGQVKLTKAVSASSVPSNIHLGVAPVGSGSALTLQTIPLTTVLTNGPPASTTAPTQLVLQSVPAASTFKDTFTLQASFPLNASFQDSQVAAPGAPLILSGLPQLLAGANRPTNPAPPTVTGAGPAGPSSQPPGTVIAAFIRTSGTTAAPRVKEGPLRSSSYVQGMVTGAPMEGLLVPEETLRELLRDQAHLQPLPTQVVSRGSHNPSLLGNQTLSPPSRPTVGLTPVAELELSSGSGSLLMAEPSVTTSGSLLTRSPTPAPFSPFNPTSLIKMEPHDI
# Summary of the method: as §1
# ELK4 = biological target: T9, ELK4 (Homo sapiens, UniProt P28324-2 1-405); conditions: protein: recombinant; tags: N-terminal GST; dsDNA, one strand shown
# T9 sequence: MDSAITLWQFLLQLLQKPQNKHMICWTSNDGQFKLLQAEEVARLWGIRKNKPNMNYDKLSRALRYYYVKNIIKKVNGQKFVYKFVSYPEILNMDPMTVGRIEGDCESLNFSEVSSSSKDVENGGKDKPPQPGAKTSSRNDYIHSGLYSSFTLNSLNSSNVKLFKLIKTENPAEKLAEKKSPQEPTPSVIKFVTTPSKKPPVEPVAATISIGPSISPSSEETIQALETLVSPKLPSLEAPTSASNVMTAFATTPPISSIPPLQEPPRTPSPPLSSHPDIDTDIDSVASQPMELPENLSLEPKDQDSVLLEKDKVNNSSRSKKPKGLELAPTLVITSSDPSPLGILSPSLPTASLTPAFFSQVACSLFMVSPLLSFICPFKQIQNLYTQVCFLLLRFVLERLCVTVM
# Summary of the method: as §1
# ETV2 = biological target: T10, ETV2 (Homo sapiens, UniProt O00321 1-342); conditions: protein: recombinant; tags: N-terminal GST; dsDNA, one strand shown
# T10 sequence: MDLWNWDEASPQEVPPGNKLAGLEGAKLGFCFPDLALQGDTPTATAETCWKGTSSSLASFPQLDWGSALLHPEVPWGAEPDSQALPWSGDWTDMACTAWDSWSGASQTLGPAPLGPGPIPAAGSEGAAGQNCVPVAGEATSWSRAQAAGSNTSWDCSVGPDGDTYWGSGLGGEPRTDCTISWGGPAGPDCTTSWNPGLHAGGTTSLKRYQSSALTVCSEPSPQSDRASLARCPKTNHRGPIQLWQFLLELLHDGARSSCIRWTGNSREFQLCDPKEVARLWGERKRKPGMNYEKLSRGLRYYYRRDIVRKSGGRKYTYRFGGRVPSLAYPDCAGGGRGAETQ
# Summary of the method: as §1
# ELF3 = biological target: T11, ELF3 (Homo sapiens, UniProt P78545 1-371); conditions: protein: recombinant; tags: N-terminal GST; dsDNA, one strand shown
# T11 sequence: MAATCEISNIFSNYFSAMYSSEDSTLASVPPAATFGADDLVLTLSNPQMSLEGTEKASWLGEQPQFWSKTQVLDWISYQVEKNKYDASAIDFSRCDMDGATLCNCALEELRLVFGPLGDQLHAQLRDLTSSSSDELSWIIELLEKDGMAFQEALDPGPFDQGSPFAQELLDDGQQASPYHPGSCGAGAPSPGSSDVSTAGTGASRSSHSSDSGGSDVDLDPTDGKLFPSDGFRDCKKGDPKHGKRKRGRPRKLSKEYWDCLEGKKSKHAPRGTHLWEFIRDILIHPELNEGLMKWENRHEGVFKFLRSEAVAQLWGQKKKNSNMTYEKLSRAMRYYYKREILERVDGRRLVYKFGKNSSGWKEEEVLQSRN
# Summary of the method: as §1
# CRX = CRX (Homo sapiens, UniProt O43186 1-299); conditions: protein: recombinant; tags: N-terminal GST; dsDNA, one strand shown
# Chain of CRX (O43186 whole entry): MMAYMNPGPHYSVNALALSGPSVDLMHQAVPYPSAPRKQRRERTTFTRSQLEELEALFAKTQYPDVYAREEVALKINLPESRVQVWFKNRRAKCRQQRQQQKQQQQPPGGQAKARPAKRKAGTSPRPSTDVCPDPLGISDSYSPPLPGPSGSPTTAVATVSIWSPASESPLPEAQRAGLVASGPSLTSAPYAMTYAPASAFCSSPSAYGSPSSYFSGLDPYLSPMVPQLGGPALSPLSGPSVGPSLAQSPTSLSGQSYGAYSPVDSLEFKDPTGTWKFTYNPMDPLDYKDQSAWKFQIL
# Summary of the method: as §1
# ETV1 = ETV1 (Homo sapiens, UniProt P50549 1-477); conditions: protein: recombinant; tags: N-terminal GST; dsDNA, one strand shown
# Chain of ETV1 (P50549 whole entry): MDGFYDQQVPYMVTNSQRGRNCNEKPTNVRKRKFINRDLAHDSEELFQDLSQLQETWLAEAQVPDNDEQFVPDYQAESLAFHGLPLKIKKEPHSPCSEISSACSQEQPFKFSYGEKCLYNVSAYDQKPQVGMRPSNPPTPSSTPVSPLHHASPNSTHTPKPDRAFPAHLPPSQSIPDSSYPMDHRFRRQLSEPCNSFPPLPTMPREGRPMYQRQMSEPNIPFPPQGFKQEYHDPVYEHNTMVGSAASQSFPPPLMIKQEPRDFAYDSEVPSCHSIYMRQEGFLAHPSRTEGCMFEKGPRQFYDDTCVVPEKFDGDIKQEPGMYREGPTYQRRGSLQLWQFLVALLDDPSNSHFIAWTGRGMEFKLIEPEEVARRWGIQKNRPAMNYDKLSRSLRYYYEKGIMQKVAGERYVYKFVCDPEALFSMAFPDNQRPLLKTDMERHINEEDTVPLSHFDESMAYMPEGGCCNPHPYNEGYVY
# Summary of the method: as §1
sequence,measurement,setting,value
CTGTAT,binding signal,FLI1,"1.35 fold enrichment (6-mer frequency, TF over GST control)"
same,binding signal,ELK1,"1.28 fold enrichment (6-mer frequency, TF over GST control)"
same,binding signal,GABPA,"1.31 fold enrichment (6-mer frequency, TF over GST control)"
same,binding signal,ERG,"1.18 fold enrichment (6-mer frequency, TF over GST control)"
same,binding signal,ELF1,"1.24 fold enrichment (6-mer frequency, TF over GST control)"
same,binding signal,EHF,"1.3 fold enrichment (6-mer frequency, TF over GST control)"
same,binding signal,SPI1,"1.23 fold enrichment (6-mer frequency, TF over GST control)"
same,binding signal,SPIB,"1.31 fold enrichment (6-mer frequency, TF over GST control)"
same,binding signal,ELK3,"1.31 fold enrichment (6-mer frequency, TF over GST control)"
same,binding signal,FEV,"1.34 fold enrichment (6-mer frequency, TF over GST control)"
same,binding signal,ETV5,"1.35 fold enrichment (6-mer frequency, TF over GST control)"
same,binding signal,HSF1,"1.18 fold enrichment (6-mer frequency, TF over GST control)"
same,binding signal,SPIC,"1.51 fold enrichment (6-mer frequency, TF over GST control)"
same,binding signal,ELF4,"1.22 fold enrichment (6-mer frequency, TF over GST control)"
same,binding signal,ELK4,"1.29 fold enrichment (6-mer frequency, TF over GST control)"
same,binding signal,ETV2,"1.25 fold enrichment (6-mer frequency, TF over GST control)"
same,binding signal,ELF3,"1.13 fold enrichment (6-mer frequency, TF over GST control)"
same,binding signal,CRX,"1.17 fold enrichment (6-mer frequency, TF over GST control)"
same,binding signal,ETV1,"1.39 fold enrichment (6-mer frequency, TF over GST control)"
